Experiment [1] has as its system CDK4. Set-up: species or system human, MV4-11 + K-562 + COLO205 + SK-N-BE2 + OVCAR-8. The settings on record: read-out: apparent Kd; compound concentrations:100 nM and 1000 nM (sheet 'Samples'); n = 1.
Experiment [2] has as its system NNT. Details: species or system human, MV4-11 + K-562 + COLO205 + SK-N-BE2 + OVCAR-8. As to conditions: read-out: apparent Kd; compound concentrations:100 nM and 1000 nM (sheet 'Samples'); n = 1.
The subject of experiment [3] is CIT. Set-up: species or system human, MV4-11 + K-562 + COLO205 + SK-N-BE2 + OVCAR-8. As to conditions: read-out: apparent Kd, compound concentrations: 100 nM and 1000 nM (sheet 'Samples'), n = 1.
Experiment [4] relates to CSNK1A1. Set-up: species or system human, MV4-11 + K-562 + COLO205 + SK-N-BE2 + OVCAR-8. As to conditions: read-out: apparent Kd, compound concentrations: 100 nM and 1000 nM (sheet 'Samples'), n = 1.
Experiment [5] concerns CSNK1D. Set-up: species or system human, MV4-11 + K-562 + COLO205 + SK-N-BE2 + OVCAR-8. The settings on record: read-out: apparent Kd, compound concentrations: 100 nM and 1000 nM (sheet 'Samples'), n = 1.
Experiment [6] deals with CSNK1E. Details: species or system human, MV4-11 + K-562 + COLO205 + SK-N-BE2 + OVCAR-8. As to conditions: read-out: apparent Kd, compound concentrations: 100 nM and 1000 nM (sheet 'Samples'), n = 1.
Experiment [7] deals with DDR1. Details: species or system human, MV4-11 + K-562 + COLO205 + SK-N-BE2 + OVCAR-8. As to conditions: read-out: apparent Kd; compound concentrations: 100 nM and 1000 nM (sheet 'Samples'), CATDS: 7.6072029759196497E-2; n = 1.
For experiment [8], the system named is DDR2. Set-up: species or system human, MV4-11 + K-562 + COLO205 + SK-N-BE2 + OVCAR-8. As to conditions: read-out: apparent Kd; compound concentrations: 100 nM and 1000 nM (sheet 'Samples'), CATDS: 5.6437798094111098E-2; n = 1.
The test system of experiment [9] is MAPK10. Details: species or system human, MV4-11 + K-562 + COLO205 + SK-N-BE2 + OVCAR-8. The settings on record: read-out: apparent Kd, compound concentrations: 100 nM and 1000 nM (sheet 'Samples'), n = 1.
Experiment [10] has as its system MAPK14. Details: species or system human, MV4-11 + K-562 + COLO205 + SK-N-BE2 + OVCAR-8. As to conditions: read-out: apparent Kd, compound concentrations: 100 nM and 1000 nM (sheet 'Samples'), n = 1.
Experiment [11] relates to MAPK9. Set-up: species or system human, MV4-11 + K-562 + COLO205 + SK-N-BE2 + OVCAR-8. As to conditions: read-out: apparent Kd, compound concentrations: 100 nM and 1000 nM (sheet 'Samples'), n = 1.
Experiment [12] deals with MAPKAPK2. Set-up: species or system human, MV4-11 + K-562 + COLO205 + SK-N-BE2 + OVCAR-8. The settings on record: read-out: apparent Kd, compound concentrations: 100 nM and 1000 nM (sheet 'Samples'), n = 1.
In experiment [13] the test system is NLK. Set-up: species or system human, MV4-11 + K-562 + COLO205 + SK-N-BE2 + OVCAR-8. The settings on record: read-out: apparent Kd, compound concentrations: 100 nM and 1000 nM (sheet 'Samples'), n = 1.
Experiment [14] concerns RIPK2. Set-up: species or system human, MV4-11 + K-562 + COLO205 + SK-N-BE2 + OVCAR-8. As to conditions: read-out: apparent Kd; compound concentrations: 100 nM and 1000 nM (sheet 'Samples'), CATDS: 0.128634977422559; n = 1.
Experiment [15] deals with CDK7. Set-up: species or system human, MV4-11 + K-562 + COLO205 + SK-N-BE2 + OVCAR-8. The settings on record: read-out: apparent Kd, compound concentrations: 100 nM and 1000 nM (sheet 'Samples'), n = 1.
Experiment [16] deals with ERCC2. Details: species or system human, MV4-11 + K-562 + COLO205 + SK-N-BE2 + OVCAR-8. As to conditions: read-out: apparent Kd, compound concentrations: 100 nM and 1000 nM (sheet 'Samples'), n = 1.
Experiment [17] has as its system FER. Set-up: species or system human, MV4-11 + K-562 + COLO205 + SK-N-BE2 + OVCAR-8. As to conditions: read-out: apparent Kd, compound concentrations: 100 nM and 1000 nM (sheet 'Samples'), n = 1.
Experiment [18] relates to GAK. Details: species or system human, MV4-11 + K-562 + COLO205 + SK-N-BE2 + OVCAR-8. As to conditions: read-out: apparent Kd, compound concentrations: 100 nM and 1000 nM (sheet 'Samples'), n = 1.
The subject of experiment [19] is PIK3CA. Details: species or system human, MV4-11 + K-562 + COLO205 + SK-N-BE2 + OVCAR-8. The settings on record: read-out: apparent Kd; compound concentrations: 100 nM and 1000 nM (sheet 'Samples'), CATDS: 0.31694320747902399; n = 1.
In experiment [20] the test system is TNK1. Details: species or system human, MV4-11 + K-562 + COLO205 + SK-N-BE2 + OVCAR-8. The settings on record: read-out: apparent Kd, compound concentrations: 100 nM and 1000 nM (sheet 'Samples'), n = 1.
In experiment [21] the test system is TNK2. Set-up: species or system human, MV4-11 + K-562 + COLO205 + SK-N-BE2 + OVCAR-8. As to conditions: read-out: apparent Kd, compound concentrations: 100 nM and 1000 nM (sheet 'Samples'), n = 1.
Experiment [22] relates to PKN3. Details: species or system human, MV4-11 + K-562 + COLO205 + SK-N-BE2 + OVCAR-8. The settings on record: read-out: apparent Kd; compound concentrations: 100 nM and 1000 nM (sheet 'Samples'), CATDS: 0.10775551436498899; n = 1.
Experiment [23] has as its system PAK4. Set-up: species or system human, MV4-11 + K-562 + COLO205 + SK-N-BE2 + OVCAR-8. As to conditions: read-out: apparent Kd; compound concentrations: 100 nM and 1000 nM (sheet 'Samples'), CATDS: 5.1367607354333399E-2; n = 1.
Experiment [24] has as its system PIP4K2C. Set-up: species or system human, MV4-11 + K-562 + COLO205 + SK-N-BE2 + OVCAR-8. The settings on record: read-out: apparent Kd; compound concentrations: 100 nM and 1000 nM (sheet 'Samples'), CATDS: 6.1444231758823603E-2; n = 1.
For experiment [25], the system named is PTK2B. Set-up: species or system human, MV4-11 + K-562 + COLO205 + SK-N-BE2 + OVCAR-8. The settings on record: read-out: apparent Kd; compound concentrations: 100 nM and 1000 nM (sheet 'Samples'), CATDS: 5.2093058874082297E-2; n = 1.
Experiment [26] concerns the target Q6ZSR9 (human, UniProt Q6ZSR9). Set-up: species or system MV4-11 + K-562 + COLO205 + SK-N-BE2 + OVCAR-8. As to conditions: read-out: apparent Kd; compound concentrations: 100 nM and 1000 nM (sheet 'Samples'), CATDS: 4.2380052385305601E-2; n = 1.
The test system of experiment [27] is SIK2. Details: species or system human, MV4-11 + K-562 + COLO205 + SK-N-BE2 + OVCAR-8. The settings on record: read-out: apparent Kd; compound concentrations: 100 nM and 1000 nM (sheet 'Samples'), CATDS: 4.6797026760186898E-2; n = 1.
For experiment [28], the system named is STK3. Details: species or system human, MV4-11 + K-562 + COLO205 + SK-N-BE2 + OVCAR-8. As to conditions: read-out: apparent Kd; compound concentrations: 100 nM and 1000 nM (sheet 'Samples'), CATDS: 4.17809647402431E-2; n = 1.
The test system of experiment [29] is STK4. Details: species or system human, MV4-11 + K-562 + COLO205 + SK-N-BE2 + OVCAR-8. The settings on record: read-out: apparent Kd; compound concentrations: 100 nM and 1000 nM (sheet 'Samples'), CATDS: 4.6786088352923701E-2; n = 1.

Where two headings read alike, the source gives them in different places.

Among the data in article PMC11062922 (Nature Chemical Biology, 2023) are potency estimated from few doses values, retold here.

Q6ZSR9, sequence (Q6ZSR9 whole entry, looked up): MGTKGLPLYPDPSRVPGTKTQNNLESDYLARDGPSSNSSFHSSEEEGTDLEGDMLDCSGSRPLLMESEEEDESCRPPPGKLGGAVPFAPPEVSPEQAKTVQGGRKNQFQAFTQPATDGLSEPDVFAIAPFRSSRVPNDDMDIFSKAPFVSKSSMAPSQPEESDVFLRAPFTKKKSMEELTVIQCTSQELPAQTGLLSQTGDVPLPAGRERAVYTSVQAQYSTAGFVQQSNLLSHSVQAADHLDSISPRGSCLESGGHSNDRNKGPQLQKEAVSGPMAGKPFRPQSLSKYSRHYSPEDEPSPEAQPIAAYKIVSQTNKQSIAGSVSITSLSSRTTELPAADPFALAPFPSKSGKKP

On to `O=C1NC(=O)C(c2ccc(Cl)cc2)=C1Nc1ccc(O)cc1` [SB-340867], for which the potency estimated from few doses in experiment [1] is 1970 nM; in [2], 1720 nM.

On to `Nc1nccc(-c2c(-c3ccc(F)cc3)ncn2C2CCN(CC(F)(F)F)CC2)n1` [SB-236560], for which the potency estimated from few doses in experiment [3] (CATDS: 7.9772232901770906E-2) was 168 nM; in experiment [4] (CATDS: 5.74682899523659E-2) it was 514 nM; in experiment [5] (CATDS: 0.160108926806518), 41.3 nM; in [6] (CATDS: 0.10532594591196801) it was 87.7 nM; in experiment [7], 191 nM; in experiment [8], 559 nM. The potency estimated from few doses in experiment [9] (CATDS: 4.9775918057440499E-2) was 1150 nM; in [10] (CATDS: 0.14251472882722499) it was 50 nM; in experiment [11] (CATDS: 6.3726988892981506E-2), 338 nM; in experiment [12] (CATDS: 0.17165135235048001), 37.1 nM; in [13] (CATDS: 9.0409575218607804E-2), 123 nM; in experiment [14], 59.8 nM.

`Nc1c(C(=O)c2cccc(C(O)CO)c2)cnn1-c1ccc(F)cc1` (stereo not shown) [RO3200567-000]: the potency estimated from few doses in experiment [15] (CATDS: 0.117624966951351) was 1730 nM; in [16] (CATDS: 0.117960560736162), 1710 nM; in experiment [17] (CATDS: 0.13650868273140601) it was 1200 nM; in [18] (CATDS: 0.12538076296612899), 1460 nM; in experiment [19], 285 nM; in [20] (CATDS: 0.145879794624587), 1040 nM. For the same molecule, the potency estimated from few doses in experiment [21] (CATDS: 0.149039092060825) was 993 nM.

`Cc1ccn2nc(-c3ccc(F)cc3)c(-c3ccncc3)c2c1.Cl` [GW457859A]: the potency estimated from few doses in experiment [3] (CATDS: 0.16560503181349201) is 653 nM; in [4] (CATDS: 0.105298123149642), 2070 nM; in [5] (CATDS: 0.38029539442901) it was 165 nM; in experiment [6] (CATDS: 0.17601881181755799), 578 nM; in experiment [10] (CATDS: 0.12679025336255401), 1200 nM; in experiment [12] (CATDS: 0.125209165131694), 1240 nM. Besides, the potency estimated from few doses in [22] is 1920 nM.

Regarding `Cl.Cn1c(=O)c(Oc2cccc(F)c2)cc2cnc(NC3CCOCC3)nc21` [RO3304774-001], the potency estimated from few doses in [15] (CATDS: 4.9338137384748702E-2) is 1360 nM; in [16] (CATDS: 5.1368063894958502E-2), 1240 nM; in [17] (CATDS: 5.6215291988472402E-2), 1010 nM; in experiment [18] (CATDS: 4.9289180471638903E-2), 1370 nM; in [9] (CATDS: 5.8204150926545503E-2) it was 939 nM; in experiment [10] (CATDS: 6.3546758887955801E-2), 786 nM. In addition, the potency estimated from few doses was 1240 nM in [11] (CATDS: 5.1291573819888199E-2); 665 nM in experiment [12] (CATDS: 6.9359248510779001E-2); 17.9 nM in experiment [13] (CATDS: 0.64871625608349803); 1240 nM in experiment [23]; 840 nM in experiment [24]; 1200 nM in experiment [25]. The potency estimated from few doses in experiment [26] was 2060 nM; in experiment [27] it was 1560 nM; in [28], 2160 nM; in [29], 1560 nM; in [20] (CATDS: 5.4278066670988299E-2), 1090 nM; in [21] (CATDS: 7.0528629271619694E-2) it was 645 nM.
